In PubChem BioAssay:
Calls of active or inactive are those of the source.

Experiments:
[1] = biological target: Albumin (Bos taurus) (UniProt P02769); test: bovine serum albumin binders on microarray, profiling panel, artefact control for SMM control protein annotation, biochemical, small-molecule microarray, Alexa647 label, 635/667 nm fluorescence (AID 1118); settings: BSA-A647 binding, fluorescence 635 nm, higher = more signal;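 note: score merges 667 nm emission intensity and signal-to-noise per printed compound spot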
Chain of Albumin (Bos taurus) (P02769 whole entry, looked up): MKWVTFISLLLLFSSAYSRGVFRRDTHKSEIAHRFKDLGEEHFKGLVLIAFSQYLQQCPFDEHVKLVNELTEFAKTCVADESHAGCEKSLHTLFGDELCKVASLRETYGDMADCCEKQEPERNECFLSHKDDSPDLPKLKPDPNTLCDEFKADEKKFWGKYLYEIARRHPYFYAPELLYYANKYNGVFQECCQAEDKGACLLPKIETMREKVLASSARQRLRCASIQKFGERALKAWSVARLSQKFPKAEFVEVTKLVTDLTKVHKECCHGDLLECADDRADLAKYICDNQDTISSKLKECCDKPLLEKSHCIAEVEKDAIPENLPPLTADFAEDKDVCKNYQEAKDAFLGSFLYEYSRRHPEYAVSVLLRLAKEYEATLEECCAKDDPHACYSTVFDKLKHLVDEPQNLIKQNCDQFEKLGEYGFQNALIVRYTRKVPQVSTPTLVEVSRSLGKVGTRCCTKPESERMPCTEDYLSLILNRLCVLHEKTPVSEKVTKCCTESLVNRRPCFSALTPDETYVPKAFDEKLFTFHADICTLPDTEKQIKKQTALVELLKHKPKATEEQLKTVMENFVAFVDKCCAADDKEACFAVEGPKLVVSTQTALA

[2] = small-molecule microarray binders of probe aXIP, primary screen, biochemical, NeuroSMM set, 635/667 nm fluorescence (AID 1119); settings: higher = more signal, called active from +8 up or from −8 down;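 note: probe is the protein aXip251-270 applied at 1 µg/mL to compound-printed slides; binding of probe to printed compounds measured as 667 nm fluorescence plus signal to noise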
[3] = small-molecule binders of probe aNOTCH3, primary screen, biochemical, small-molecule microarray, 635/667 nm fluorescence (AID 1120); settings: higher = more signal;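 note: probe is a biotin-tagged antibody raised against NOTCH3 rather than NOTCH3 protein; score merges spot fluorescence near 667 nm with spot signal to noise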
[4] = small-molecule binders of probe aNOTCH2, primary screen, biochemical, small-molecule microarray, 635/667 nm fluorescence (AID 1121); settings: higher = more signal;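 note: score merges feature fluorescence read at 667 nm with its signal to noise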
[5] = biological target: Carbonic anhydrase 2 (Homo sapiens) (UniProt P00918); test: CAII small-molecule binders, profiling panel, biochemical, small-molecule microarray, Alexa647-labelled CAII (AID 1122); settings: CAII-A647 binding fluorescence, higher = more signal
[6] = COS7 lysate on small-molecule microarray, probe aHis, 635 nm (AID 1123); settings: COS7 cell lysate, fluorescence, higher = more signal;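 note: z-score combines 667nm fluorescence intensity with signal-to-noise per printed compound spot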
[7] = compound binding in COS7 lysate, probe aLAP1, primary screen, cell lysate, small-molecule microarray (AID 1124); settings: probe aLAP1, fluorescence, higher = more signal;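 note: lysate comes from COS7 cells expressing LAP1 and is applied at 0.3 µg/mL; score merges spot fluorescence near 667 nm with signal-to-noise over triplicate slides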
[8] = system: Sam68 (KHDRBS1); test: Sam68 small-molecule binders, primary screen, biochemical, small-molecule microarray, 635 nm fluorescence (AID 1125); settings: small-molecule microarray binding, higher = more signal;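 note: score merges 667 nm channel intensity with signal to noise over triplicate slides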
[9] = system: Chordin-like protein 2 (CHRDL2); test: CHRDL2 small-molecule binders, primary screen, biochemical, small-molecule microarray, 635 nm fluorescence (AID 1126); settings: small-molecule microarray binding, fluorescence 635 nm; higher = more signal;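 note: printed compound slides probed with Chrdl2 protein at 4 µg/mL for 1 h at 4 C; score merges 667 nm emission intensity with signal to noise over three replicate slides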
[10] = biological target: Concanavalin-A (Canavalia ensiformis) (UniProt P02866); test: ConA small-molecule binders, primary screen, artefact control for SMM control protein annotation, biochemical, small-molecule microarray, Alexa647 label, 635 nm (AID 1127); settings: ConA-A647 binding fluorescence, higher = more signal;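 note: z combines 667 nm emission intensity with signal-to-noise across three replicate slides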
Chain of Concanavalin-A (Canavalia ensiformis) (P02866 whole entry, looked up): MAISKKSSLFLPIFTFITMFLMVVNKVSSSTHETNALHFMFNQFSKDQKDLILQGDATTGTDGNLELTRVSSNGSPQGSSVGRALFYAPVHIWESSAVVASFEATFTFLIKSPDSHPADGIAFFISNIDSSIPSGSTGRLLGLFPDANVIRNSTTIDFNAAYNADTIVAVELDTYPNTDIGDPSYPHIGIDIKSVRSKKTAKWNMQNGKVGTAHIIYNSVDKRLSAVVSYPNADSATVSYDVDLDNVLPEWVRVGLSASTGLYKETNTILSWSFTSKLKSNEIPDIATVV

[11] = anti-His antibody binders, primary screen, artefact control for SMM control protein annotation, biochemical, small-molecule microarray, 635 nm fluorescence (AID 1128); settings: anti-His Alexa647 antibody binding, higher = more signal;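 note: score merges feature fluorescence with signal-to-noise for each printed compound spot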
[12] = system: Human papillomavirus type 1a E7 protein (residues 1-88); test: HPV1a E7 small-molecule binders, primary screen, biochemical, small-molecule microarray, residues 1-88, 635 nm (AID 1129); settings: small-molecule microarray binding, fluorescence 635 nm; higher = more signal
[13] = biological target: Focal adhesion kinase 1 (Homo sapiens) (UniProt Q05397); test: small-molecule microarray binders of FAK, primary screen, biochemical, 635/667 nm fluorescence, BSA, DTT (AID 1130); settings: PTK2 binding, 635 nm fluorescence, higher = more signal;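 note: composite of spot emission at 667 nm and signal to noise over triplicate slides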
Chain of Focal adhesion kinase 1 (Homo sapiens) (Q05397 whole entry, looked up): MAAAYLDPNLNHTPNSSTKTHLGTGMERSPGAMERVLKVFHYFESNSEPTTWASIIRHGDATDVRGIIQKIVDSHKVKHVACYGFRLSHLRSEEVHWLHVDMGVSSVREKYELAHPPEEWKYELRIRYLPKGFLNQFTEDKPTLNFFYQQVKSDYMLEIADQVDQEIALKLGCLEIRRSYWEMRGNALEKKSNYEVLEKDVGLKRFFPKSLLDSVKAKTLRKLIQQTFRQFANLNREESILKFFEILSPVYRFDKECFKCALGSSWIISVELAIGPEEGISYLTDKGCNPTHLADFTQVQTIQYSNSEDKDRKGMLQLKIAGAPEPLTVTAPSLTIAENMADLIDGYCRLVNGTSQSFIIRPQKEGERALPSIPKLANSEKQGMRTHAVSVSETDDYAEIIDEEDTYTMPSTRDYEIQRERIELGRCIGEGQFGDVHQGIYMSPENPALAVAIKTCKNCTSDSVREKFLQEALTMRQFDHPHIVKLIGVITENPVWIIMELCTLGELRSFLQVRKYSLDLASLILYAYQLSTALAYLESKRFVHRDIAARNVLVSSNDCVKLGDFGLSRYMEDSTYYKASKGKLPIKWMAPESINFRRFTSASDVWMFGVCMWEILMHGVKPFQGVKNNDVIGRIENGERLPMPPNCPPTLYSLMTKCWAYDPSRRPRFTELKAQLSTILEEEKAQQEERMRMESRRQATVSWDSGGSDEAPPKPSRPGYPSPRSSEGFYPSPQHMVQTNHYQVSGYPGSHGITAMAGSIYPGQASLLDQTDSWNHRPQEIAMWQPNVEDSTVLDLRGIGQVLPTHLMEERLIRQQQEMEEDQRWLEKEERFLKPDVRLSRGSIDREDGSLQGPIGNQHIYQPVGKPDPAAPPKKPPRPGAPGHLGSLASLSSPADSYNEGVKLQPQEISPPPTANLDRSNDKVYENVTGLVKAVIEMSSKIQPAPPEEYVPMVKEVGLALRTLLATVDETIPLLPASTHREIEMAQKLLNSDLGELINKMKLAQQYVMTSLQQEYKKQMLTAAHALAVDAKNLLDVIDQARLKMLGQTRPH

[14] = system: Fibrinogen (Alexa647-labelled); test: fibrinogen binders on compound microarrays, profiling panel, artefact control for SMM control-protein annotation, biochemical, small-molecule microarray, 635/667 nm fluorescence (AID 1131); settings: fibrinogen-A647 binding fluorescence, higher = more signal;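 note: z-score merges 667 nm fluorescence with per-spot signal-to-noise over triplicate slides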
[15] = biological target: Follistatin (Homo sapiens) (UniProt P19883); test: follistatin binders on small-molecule microarrays, primary screen, biochemical, small-molecule microarray, 635/667 nm fluorescence (AID 1132); settings: FST binding, 635 nm fluorescence, higher = more signal
Chain of Follistatin (Homo sapiens) (P19883 whole entry, looked up): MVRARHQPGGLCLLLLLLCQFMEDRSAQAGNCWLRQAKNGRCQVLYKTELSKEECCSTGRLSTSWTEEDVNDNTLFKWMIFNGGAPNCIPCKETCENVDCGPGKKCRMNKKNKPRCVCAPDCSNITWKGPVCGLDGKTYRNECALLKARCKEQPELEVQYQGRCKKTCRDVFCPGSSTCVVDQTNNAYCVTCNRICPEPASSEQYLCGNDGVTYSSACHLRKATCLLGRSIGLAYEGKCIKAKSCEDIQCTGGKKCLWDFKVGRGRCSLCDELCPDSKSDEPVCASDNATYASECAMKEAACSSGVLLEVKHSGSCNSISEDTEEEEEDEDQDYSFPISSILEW

[16] = biological target: Fibroblast growth factor 2 (Homo sapiens) (UniProt P09038); test: FGF2 binders on small-molecule microarrays, primary screen, biochemical, small-molecule microarray, 635/667 nm fluorescence (AID 1133); settings: small-molecule microarray binding, FGF2, fluorescence 635/667; higher = more signal
Chain of Fibroblast growth factor 2 (Homo sapiens) (P09038 whole entry, looked up): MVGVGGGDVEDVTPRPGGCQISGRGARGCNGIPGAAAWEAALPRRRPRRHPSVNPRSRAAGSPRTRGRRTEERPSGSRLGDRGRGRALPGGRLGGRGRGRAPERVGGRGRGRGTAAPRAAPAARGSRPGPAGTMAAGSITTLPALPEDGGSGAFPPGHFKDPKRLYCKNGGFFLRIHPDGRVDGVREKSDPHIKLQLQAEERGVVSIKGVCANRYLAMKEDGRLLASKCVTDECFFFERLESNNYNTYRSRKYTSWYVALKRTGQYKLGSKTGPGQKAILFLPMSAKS

[17] = mitochondrial membrane potential change in A549 cells, profiling panel, cell-based, JC-1 fluorescence, basal, 24 h, 100 nL (AID 1138); settings: higher = more signal;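 note: A549 lung adenocarcinoma cells under basal conditions with no added stimulus; test concentration not given here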
[18] = system: Lefty1; test: Lefty1 binders on small-molecule microarrays, primary screen, biochemical, small-molecule microarray, 635/667 nm fluorescence (AID 1139); settings: small-molecule microarray binding, fluorescence 635/667; higher = more signal
[19] = system: wheat germ agglutinin (Triticum aestivum), Alexa647-labelled; test: wheat germ agglutinin binders on compound microarrays, profiling panel, artefact control for SMM control-protein annotation, biochemical, small-molecule microarray, 635/667 nm fluorescence (AID 1140); settings: WGA-A647 binding, 635 nm fluorescence, higher = more signal;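 note: score merges 667 nm feature emission with signal to noise over triplicate slides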
[20] = biological target: Luciferin 4-monooxygenase (Photinus pyralis) (UniProt P08659); test: firefly luciferase enzyme inhibitors, primary screen, biochemical, luminescence, purified enzyme, 2006 set (AID 1141); settings: SteadyGlo luminescence, 30 min, higher = more signal, called active from +8 up or from −8 down;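 note: cell-free assay with purified firefly luciferase at 100 ng per well in PBS; test concentration not given here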
Chain of Luciferin 4-monooxygenase (Photinus pyralis) (P08659 whole entry, looked up): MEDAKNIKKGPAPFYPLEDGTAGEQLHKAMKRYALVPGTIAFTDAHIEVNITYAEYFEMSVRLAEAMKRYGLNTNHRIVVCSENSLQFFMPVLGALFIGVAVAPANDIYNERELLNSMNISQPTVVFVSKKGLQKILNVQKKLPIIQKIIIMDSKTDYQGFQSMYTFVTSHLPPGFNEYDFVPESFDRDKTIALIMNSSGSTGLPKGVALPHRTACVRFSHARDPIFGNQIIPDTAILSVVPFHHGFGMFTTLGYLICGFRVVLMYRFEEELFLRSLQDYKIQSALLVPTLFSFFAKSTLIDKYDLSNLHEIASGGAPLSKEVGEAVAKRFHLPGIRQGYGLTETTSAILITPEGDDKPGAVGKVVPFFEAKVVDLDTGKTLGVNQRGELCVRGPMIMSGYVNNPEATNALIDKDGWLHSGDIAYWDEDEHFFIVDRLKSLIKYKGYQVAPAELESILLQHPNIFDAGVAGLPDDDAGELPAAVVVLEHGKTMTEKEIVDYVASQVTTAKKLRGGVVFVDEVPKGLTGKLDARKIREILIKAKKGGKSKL

SMILES	composite z-score [1]	composite Z-score [2]	composite z-score [3]	composite z-score [4]	composite z-score [5]	composite z-score [6]	composite z-score [7]	composite z-score [8]	composite z-score [9]	composite z-score [10]	composite z-score [11]	composite z-score [12]	composite z-score [13]	composite z-score [14]	composite z-score [15]	composite z-score [16]	z-score [17]	composite z-score [18]	composite z-score [19]	z-score [20]
COCCOC(=O)N1C(=O)[C@@]2(c3ccccc31)[C@H](C(=O)N1CCc3cc(OC)c(OC)cc3C1)[C@H]1C(=O)O[C@H](c3ccccc3)[C@H](c3ccccc3)N1[C@@H]2c1ccc(OCCO)cc1	0.843	-0.386 (inactive)	-0.0343	-0.0903	0.486	2.59	0.953	1.32	0.417	1.09	2.67	1.22	0.789	0.896	1.25	1.1	-0.382	0.492	0.722	-1.76 (inactive)
CC(C)CNC(=O)[C@@]1(Cc2ccccc2I)c2ccccc2C(=O)N(C2CCCCC2)[C@H]1c1ccc(CO)cc1	0.82	2.21 (inactive)	-0.139	-0.0432	0.619	2.1	2.06	0.342	0.133	0.565	1.57	1	0.321	0.348	0.0932	0.99	1.57	-0.104	0.84	0.258 (inactive)
C=CCOC(=O)[C@H]1[C@@H]2C(=O)O[C@@H](c3ccccc3)[C@@H](c3ccccc3)N2[C@@H](c2ccc(OCCOC(=O)[C@@H]3C[C@@H]4C(=O)N[C@@H](CC(C)C)C(=O)N4[C@@H]3c3ccc(O)cc3)cc2)[C@]12C(=O)Nc1ccccc12	0.481	0.183 (inactive)	0.058	-0.0631	0.592	2.62	0.545	1.29	1.25	1.15	2.05	1.21	0.289	0.78	1.39	1.83	-1.56	1.54	0.232	-0.0838 (inactive)
C[N+](C)(C)CCCCNC(=O)[C@H]1C[C@H]2C(=O)N3CCC[C@H]3C(=O)N2[C@H]1c1cccc(OCCO)c1	-1.75	-0.166 (inactive)	-0.0663	-0.0942	0.73	0.647	0.815	-0.531	1.3	-0.303	3.3	-1.41	-0.444	-0.944	1.43	1.41	-0.613	0.974	-1.48	-0.677 (inactive)
COc1cccc(-c2cccc(=O)o2)c1	-0.172	2.41 (inactive)	0.366	0.38	0.111	0.175	-0.0345	-0.579	0.683	-0.664	0.0707	-0.0477	-0.0753	-0.51	0.302	0.0278	-0.376	-0.198	0.143	-0.0346 (inactive)
CC(C)[Si](C#Cc1ccc(Oc2ccccc2)cc1)(O[Si](C#Cc1ccc(Oc2ccccc2)cc1)(C(C)C)C(C)C)C(C)C	0.216	0.387 (inactive)	-0.0188	-0.037	0.603	0.407	0.115	0.562	0.156	-0.76	1.69	0.701	0.0273	0.654	0.218	0.925	0.108	1.07	0.372	-0.637 (inactive)
